Test results reported in PubChem BioAssay AID504329 (Southern Research Specialized Biocontainment Screening …, 2011).
Out of some 340,000 compounds screened, about 1,000 (0.29%) were called active. The list is a sample of the results. Potency and affinity values are given separately. Values without a mark were called inactive. No stated cut-off is given here; in the data, inconclusive means inhibition above about 27% without an active follow-up result; inactive means below that.

Assay: H1N1 influenza NS1A inhibitors, functional cell based assay (AID 504329)
Conditions: percent inhibition, at 12.5 µM, stronger effect = higher value

Row | SMILES | inhibition
1 | C[C@H](CO)N1C[C@H](C)[C@@H](CN(C)S(=O)(=O)c2ccc(F)cc2)Oc2c(NS(=O)(=O)c3ccccc3)cccc2C1=O | -4.12%
2 | Cc1oc(-c2cccc(Cl)c2)nc1CN1CCC(C(=O)NCc2cccnc2)CC1 | 9.09%
3 | COc1ccccc1NC(=O)CN1CCN(CC(=O)Nc2ccc(F)cc2)CC1 | 1.85%
4 | CCOc1ccc(NC(=O)CN2CCN(CC(=O)Nc3ccccc3OC)CC2)cc1 | -5.69%
5 | CCOC(=O)c1c(NC(=O)CN2CCN(C(=O)c3ccco3)CC2)sc(C)c1C | -5.18%
6 | CC[n+]1c(/C=C/Nc2ccccc2)sc2ccccc21 | 11.6%
7 | CC[n+]1c(/C=C(\C)OC)sc2ccccc21 | -2.73%
8 | CC[n+]1c(/C=C(\C)SC)sc2ccccc21 | 3.81%
9 | CC/C(=C/c1sc2ccccc2[n+]1CC)SC | -0.17%
10 | CC[n+]1c(/C=C(/C)SC)sc2ccccc21 | -2.81%
11 | CCN1/C(=C\C=C(C(C)=O)C(C)=O)Sc2ccccc21 | 3.69%
12 | Cc1nn(C(C)C(=O)NNC(=S)Nc2ccc(F)cc2)c(C)c1[N+](=O)[O-] (stereo not given) | 6.47%
13 | Cc1c(O)ccc(C(=O)CN2CCN(c3ccccc3F)CC2)c1O | -1.8%
14 | CC(C)(C)c1ccc(C(=O)NCCCNC(=O)c2cccnc2)cc1 | -2.72%
15 | CCN(CC)C(=O)c1sc2nc(-c3ccccn3)[nH]c(=O)c2c1C | -6.6%
16 | Cc1sc2nc(-c3ccccn3)[nH]c(=O)c2c1-c1ccccc1 | -4.3%
17 | Cc1cc(C)c(S(=O)(=O)N2CCCC(C(=O)N3CCOCC3)C2)c(C)c1 (stereo not given) | -9.55%
18 | Fc1ccccc1NC(=S)N1CCOCC1 | 16.1%
19 | COC(=O)c1sc(S(=O)(=O)Nc2ccc(C)cc2)c(C(=O)OC)c1C | 12.7%
20 | CCN(/C(N)=N/c1nc(C)cc(C)n1)c1ccccc1 | -6.77%
21 | CC12CCC(C(=O)N(CSC(=S)N/N=C\c3ccccc3Cl)C1=O)C2(C)C (stereo not given) | -1.31%
22 | CC12CCC(C(=O)N(CSC(=S)N/N=C\c3ccccc3)C1=O)C2(C)C (stereo not given) | 6.84%
23 | CCC(C(=O)NC1CCCC1)n1c(SCc2cccc(C)c2)nc2ccncc21 (stereo not given) | -51.9%
24 | O=[N+]([O-])c1c(NCCCO)cc(N2CCCCCC2)c2nonc12 | 21.6%

Row | SMILES | inhibition
25 | COc1ccc(-c2nc(C#N)c(N3CC(C)OC(C)C3)o2)cc1OC (stereo not given) | 2.35%
26 | COc1ccc(NS(=O)(=O)c2ccc(C(=O)N3CCN(c4ccc(F)cc4)CC3)cc2)cc1 | 1.18%
27 | CC(CC(F)(F)F)N1CCC(n2nccc2NC(=O)CCCc2ccccc2)CC1 (stereo not given) | -11%
28 | Oc1c(Br)cc(Br)cc1/C=N/Nc1ccc(Cl)nn1 | 4.26%
29 | Cc1ccccc1/C=N/Nc1ccc(Cl)nn1 | 3.61%
30 | Fc1ccccc1/C=N/Nc1ccc(Cl)nn1 | -6.11%
31 | Oc1ccc(/C=N/Nc2ccc(Cl)nn2)cc1O | 4.82%
32 | CCCCC(=O)Nc1cccc(C(=O)N/N=C/c2ccc(OC)cc2OC)c1 | 1.12%
33 | CC(C)OC(=O)c1cn(-c2ccccc2)nc1-c1ccc2c(c1)OCCO2 | -6.27%
34 | CCN(C[C@H]1N[C@@](C)(C(=O)OC)[C@H]2C(=O)N(Cc3ccccc3)C(=O)[C@@H]12)C(=O)c1ccc(F)cc1 | -26.8%
35 | O=C(CN1CCN(C(C(=O)Nc2ccc(Cl)cc2C(F)(F)F)c2ccccc2)CC1)NC1CC1 (stereo not given) | 3.63%
36 | CC(=O)c1ccc(NC(=O)C(C)Nc2ccc(Cl)cc2)cc1 (stereo not given) | -4.25%
37 | COC(=O)C(=CC(=CN(C)C)C=C(C(=O)OC)C(=O)OC)C(=O)OC | -13.2%
38 | CC(C)Cn1c(NCCO)nc2ccccc21 | -6.72%
39 | O=C(COC(=O)c1ccccn1)Nc1cccc2ccccc12 | -2.54%
40 | O=c1[nH]c(-c2ccccn2)cc2ccccc12 | -3.67%
41 | CN(C)CCCNCC(=O)Nc1ccccc1N1CCOCC1 | 5.38%
42 | O=C(COc1ccc2ccccc2c1)N1CCN(C(=O)c2ccco2)CC1 | -12.2%
43 | O=C1c2ccccc2C(=O)c2c1cccc2N(CCO)CCO | 4.16%
44 | CN(C=[N+](C)C)c1cccc2c1C(=O)c1ccccc1C2=O | 3.5%
45 | CN(C)S(=O)(=O)c1cccc2c1C(=O)c1ccccc1C2=O | 4.55%
46 | CC(=O)NC1=C(Nc2ccc(N(C)C)cc2)C(=O)c2ccccc2C1=O | 12.5%
47 | CCN(CC)CC(=O)Nc1cccc2c1C(=O)c1ccccc1C2=O | 11%
48 | CNc1c(C(=O)O)ccc2c1C(=O)c1ccccc1C2=O | 13.4%

Row | SMILES | inhibition
49 | CC(C)C[C@H]1COCCS(=O)(=O)N1Cc1cccc(F)c1 | -14.6%
50 | Cc1ccc(NC(=O)CC2S/C(=N/c3nccs3)N(C)C2=O)c(C)c1 (stereo not given) | 2.84%
51 | CCCCNC(=O)NNC(=O)c1ccoc1C | 0.18%
52 | Cc1cc2oc(=O)cc(COC(=O)Cn3cnnn3)c2cc1C(C)C | -1.41%
53 | Cc1nc(SCC(=O)Nc2c(C)n(C)n(-c3ccccc3)c2=O)c2cnn(-c3ccccc3)c2n1 | -4.59%
54 | CC(C)Nc1nc(NC(C)C)nc(N(C)N)n1 | 14.6%
55 | CCNc1nc(NCC)nc(N(C)n2cnnc2)n1 | -22%
56 | COc1ccccc1C(=O)NNS(=O)(=O)c1ccc(F)cc1 | -5.08%
57 | CCc1ccc(NS(=O)(=O)c2c(C(=O)N3CCOCC3)c(C)n(C)c2C)cc1 | 0.85%
58 | CCOC(=O)C(C)Oc1ccccc1C1NC(=O)NC(C)=C1C(=O)Nc1ccc(C)c(C)c1 (stereo not given) | -6.31%
59 | [O-][n+]1c2c(nn1-c1ccccc1)/C(=N/O)CCC2 | -6.08%
60 | CCOC(=O)Cc1nnc(NC(=O)COc2ccc(F)cc2)s1 | 6.17%
61 | O=C(Nc1nc(-c2ccco2)c(-c2ccco2)s1)c1c(F)cccc1Cl | -14.8%
62 | CC1=CC(=NNS(=O)(=O)c2ccc([N+](=O)[O-])cc2)CC(C)(C)C1 | 4.39%
63 | CC1(C)OC(=O)C(=NNc2ccccc2[N+](=O)[O-])C(=O)O1 | 3.07%
64 | CC(=O)COc1cc(C)cc2oc(=O)c(C)c(C)c12 | 11.6%
65 | CCc1ccc2c(c1)C1(NN=C(c3ccc(C)cc3)S1)C(=O)N2 (stereo not given) | 22.9%
66 | CCc1ccc2c(c1)C1(NN=C(c3cccc4ccccc34)S1)C(=O)N2 (stereo not given) | 11.6%
67 | CCOc1ccccc1Nc1cc(C)nc2ccc(C)cc12 | 6.09%
68 | Cc1ccc(N2CC(NS(=O)(=O)c3cc(F)ccc3F)CC2=O)cc1C (stereo not given) | 9.69%
69 | CCS(=O)(=O)NCc1ccc2c(c1)cc(C)n2C | 10.3%
70 | Cc1nc(CNS(=O)(=O)c2ccc(Oc3ccccc3)cc2)cs1 | -11.2%
71 | Cc1ccc(S(=O)(=O)NCc2csc(C)n2)cc1 | -0.87%
72 | Cc1cc2cc(CNS(=O)(=O)c3ccccc3)ccc2n1C | 17%

Row | SMILES | inhibition
73 | CC(=O)Nc1ccc(S(=O)(=O)NCc2ccc3c(c2)cc(C)n3C)cc1 | 19.1%
74 | CCCS(=O)(=O)NCc1ccc2c(c1)cc(C)n2C | 7.25%
75 | O=S(=O)(NCc1ccccc1)c1ccc2ccccc2c1 | -9.3%
76 | Cc1cc(C)c(S(=O)(=O)NCc2ccc3c(c2)cc(C)n3C)c(C)c1 | 21.8%
77 | COc1ccccc1C(=O)NCC(=O)OCC(=O)c1ccc2c(c1)-c1ccccc1C2 | 2.5%
78 | CSc1ccccc1OCc1cc(C(=O)N2CCN(c3ncccn3)CC2)no1 | -3.62%
79 | O=C(c1ccccc1F)N1CCCc2ccccc21 | -3.09%
80 | CCOC(=O)CN(C(=O)CNC(=O)c1cccs1)C(C(=O)NC1CCCC1)c1ccncc1 (stereo not given) | -5%
81 | CCC(C(=O)N/N=C/c1cccnc1)c1ccccc1 (stereo not given) | -5.44%
82 | Cc1cc(C(=O)NC2CCCN(Cc3ccccc3F)C2)n[nH]1 (stereo not given) | -3.85%
83 | C=CCNC(=S)Nc1ccccc1-c1nnc2n1CCCCC2 | 9.65%
84 | COC(=O)c1cc(C(=O)OCC(=O)NC2CCCCCCC2)cc([N+](=O)[O-])c1 | -0.07%
85 | Cc1ccc(CNC(=O)COc2ccc(C)nc2[N+](=O)[O-])cc1 | -5.51%
86 | CCCCC(=O)Nc1c2c(nn1-c1ccc(C)cc1)CS(=O)(=O)C2 | -7.59%
87 | COC(=O)c1c(C)cc(C)c2c1CC(C)(C)C2=O | 5.46%
88 | Cc1ccc(S(=O)(=O)N2CCOCC2)cc1C(=O)Nc1nc(-c2ccccn2)cs1 | 7.65%
89 | O=C(Nc1ccccc1)c1ccc(F)c(S(=O)(=O)N2CCOCC2)c1 | 5.59%
90 | COc1ccc(C(=O)Nc2nc(-c3ccccn3)cs2)cc1S(=O)(=O)N1CCOCC1 | -8.69%
91 | O=C(Nc1nccs1)c1ccc(F)c(S(=O)(=O)N2CCOCC2)c1 | -4.84%
92 | Cc1ccc(S(=O)(=O)N2CCOCC2)cc1C(=O)Nc1nc(-c2cccnc2)cs1 | -7.87%
93 | Cc1ccc(C(=O)Nc2ccccn2)cc1S(=O)(=O)N1CCOCC1 | -1.96%
94 | CCC(NC(=O)COc1cc2c(c3oc(=O)c(C)c(C)c13)CCC(C)(C)O2)C(=O)O (stereo not given) | -8.88%
95 | CC(C)CCN1CC(=O)N2Cc3[nH]c4ccccc4c3C[C@H]2C1=O | 19.7%
